In the OligoGym collection:

target: IL10; test: pooled miR-30 sensor sort-seq; sequence = guide strand; conditions: shRNA
Note: reference of the scale not given here.

**Q.** For TTTCACAGGGAAGAAATCGATG, which sensor-assay potency score (higher = more potent) is on record?
**A.** -0.836

**Q.** For ATTAAAGGCATTCTTCACCTGC, which sensor-assay potency score (higher = more potent) is on record?
**A.** -0.126

**Q.** Which sensor-assay potency score (higher = more potent) does the source give for TAGGCTTCTATGTAGTTGATGA here?
**A.** -0.258

**Q.** ATCTCGGAGATCTCGAAGCATG was tested. Which sensor-assay potency score (higher = more potent) did it give?
**A.** -1.73

**Q.** TTGATGAAGATGTCAAACTCAC was tested. Which sensor-assay potency score (higher = more potent) did it give?
**A.** -0.225

**Q.** TGAAAGAAAGTCTTCACTCTGC was tested. Which sensor-assay potency score (higher = more potent) did it give?
**A.** 0.368

**Q.** AACAACAAGTTGTCCAGCTGAT was tested. Which sensor-assay potency score (higher = more potent) did it give?
**A.** 0.182

target: IL12RB2; test: as above; conditions: shRNA

**Q.** How did the sensor-assay potency score (higher = more potent) turn out when TTGAATTTGCTGCAGACACAGC was run?
**A.** -0.876

**Q.** How did the sensor-assay potency score (higher = more potent) turn out when TTCTGGAGCAACACCAACGAAG was run?
**A.** -0.95

**Q.** With TTTTGCTTTAATCAACAGCCAC as the sequence, how does the sensor-assay potency score (higher = more potent) read?
**A.** -1.02

**Q.** With TTAACCATATTCCAGAGCCTGC as the sequence, how does the sensor-assay potency score (higher = more potent) read?
**A.** -1.49

**Q.** How did the sensor-assay potency score (higher = more potent) turn out when TTGTCTACTGTAGTCAATGTGC was run?
**A.** -0.32

**Q.** With TTGTACAGGATTAACTTGTTAC as the sequence, how does the sensor-assay potency score (higher = more potent) read?
**A.** -0.744

**Q.** How did the sensor-assay potency score (higher = more potent) turn out when TTTGCTTTAATCAACAGCCACG was run?
**A.** -1.11

**Q.** Which sensor-assay potency score (higher = more potent) does the source give for TTGATTCTTCTGTCAAACTTGT here?
**A.** 0.0343

**Q.** With TTAGCTGTAGAGTATACTCAGT as the sequence, how does the sensor-assay potency score (higher = more potent) read?
**A.** -0.26

**Q.** TACCAGACATCTAACATCCCAG was tested. Which sensor-assay potency score (higher = more potent) did it give?
**A.** -0.395

**Q.** Which sensor-assay potency score (higher = more potent) does the source give for TTGAATTTCATCACTATTGATA here?
**A.** -0.279

**Q.** With TTGCAGACAAACAAGGTTGTAC as the sequence, how does the sensor-assay potency score (higher = more potent) read?
**A.** 0.163
